# Assay outcomes deposited in PubChem by several laboratories.
# Sampled rows, rich in hits. Any-hit rate of the full collection: about 3.8%.
# 697 NFkB inh: inhibitors of the PMA/ionomycin-induced NF-kB reporter in 697 B cells | 697 B-cell NF-kB luciferase reporter, 16 h | inhibition, % at 4 µM | 330,000 tested, 0.33% active | AID 435022; in the data active = inhibition above about 35%
# Gli-Sufu block: Gli-Sufu pathway antagonism | inhibition, % at 5 µM | Sufu-KO-LIGHT fibroblasts, Gli luciferase reporter luminescence | 340,000 tested, 0.74% active | AID 588413;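 active = inhibition above about 55%, limit read from the data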;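 also: 0% = DMSO-treated cells and 100% = wells with medium but no cells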
# Shn3 3UTR inh: inhibitors of Schnurri-3 3'UTR reporter in osteoblasts. Clone20 osteoblast Shn3 3'UTR firefly luciferase, 24 h. inhibition, % at 12.5 µM. 360,000 tested, 0.52% active;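 active = mean inhibition of at least 75% with every replicate also reaching 75%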;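 also: 0% = median of neutral control wells and 100% = pilot-screen positive control compound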
# Mdm2 MdmX PPI: disrupts the human Mdm2-MdmX interaction; 330,000 tested, 3% active; O15151+Q00987; AID 485346; SaOS-2 split-luciferase Mdm2/MdmX complementation, luminescence; inhibition, % at 8 µM;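 active = inhibition of at least 50% at 8 µM in the primary screen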
# Jurkat NFkB inh: inhibitors of the PMA/ionomycin-induced NF-kB reporter in Jurkat cells | PMA/ionomycin-induced NF-kB luciferase reporter, luminescence | inhibition, % at 4 µM | 330,000 tested, 0.53% active | AID 435003; in the data active = inhibition above about 50%
# Jurkat NFkB conf: lowers PMA/ionomycin-induced NF-kB signal in Jurkat cells | shares compounds with Jurkat NFkB inh | Jurkat NF-kB luciferase, 16 h | inhibition, % at 4 µM | 2,700 tested, 27% active | AID 435020;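 active = inhibition reaching about 45% at 4 µM in either replicate, limit read from the data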;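 also: plate controls were PMA/ionomycin stimulated DMSO wells for no effect and unstimulated DMSO wells for full effect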
# 697 NFkB conf: lowers PMA/ionomycin-induced NF-kB signal in 697 B cells; shares compounds with 697 NFkB inh; 697 B-cell NF-kB luciferase, 16 h; inhibition, % at 4 µM; 2,000 tested, 35% active; AID 449746; in the data active = inhibition mostly above about 28%, no sharp cut-off; inactive = mostly below about 22%
# Active calls of the source: *; i = inactive; · = not tested or not shown.
SMILES,697 NFkB inh,Gli-Sufu block,Shn3 3UTR inh,Mdm2 MdmX PPI,Jurkat NFkB inh,Jurkat NFkB conf,697 NFkB conf
COc1cccc(NC(=S)N(CCCN2CCCC2)Cc2ccco2)c1,-16.1,4.3,3.8,4.9,-1.1,·,·
COc1ccc(OCc2cc(C(=O)NC3CCOC(C)(C)C3)no2)c2ccccc12 (centres undefined),-121.9,·,-81.0,-34.4,-114.0,·,·
O=C(NCCc1ccc(Cl)cc1)c1ccc(Br)s1,-81.7,-61.9,-39.3,-42.6,-82.0,·,·
O=C(Nc1ccccc1)C(=O)Nc1ccc2c(c1)N(C(=O)C1CC1)CCC2,-151.2,-89.9,-38.5,-79.5,-163.0,-71.2,·
Fc1ccc(-c2csc(Nc3ccccn3)n2)cc1,-263.7,1.2,-92.5,-183.1,-169.4,-74.4,-215.6
O=S1(=O)C=C(Sc2nc3ccccc3s2)c2ccccc21,-476.8,24.1,·,-14.9,96.8*,92.3*,i
COc1ccc(C(=O)Nc2nnc(SCC(=O)Nc3ccc(NC(C)=O)cc3)s2)c(OC)c1,71.0*,-26.2,-115.4,-32.4,-206.7,-129.2,61.4*
COc1ccc(N=Nc2ccc(CO)cc2)cc1,-323.7,-49.3,-55.4,-211.7,-140.6,·,-241.3
COCCNC(=S)N(C)[C@H]1C[C@H]2c3cc(Oc4ccccc4C)ccc3CCN2C(=O)[C@H]1[C@H](C)O,·,·,4.0,·,·,·,·
CC(=O)c1csc(COc2ccc(Cl)cc2)n1,-371.5,-71.7,-64.9,-38.7,-109.6,·,-209.7
O=C1CC(C(=O)Nc2cccc(F)c2)n2c(nc3ccccc32)N1 (centres undefined),35.4*,-0.1,4.3,0.7,-2.4,·,-6.5
O=C(/C=C/c1ccccc1)Nc1ccc2c(c1)OCCO2,-293.2,-154.4,-67.4,-51.8,-80.8,·,-418.5
COc1ccc(/C=N/N=C/c2ccc(OC)cc2)cc1,-24.9,-25.7,-30.2,10.9,-25.4,·,·
O=C(Nc1ccccc1Cl)c1cc(=O)c2ccccc2o1,15.4,-24.6,-109.8,-50.3,-60.6,·,·
O=C(Nc1ccc2c(c1)CCC2)c1ccccc1F,-250.6,·,-28.5,-179.4,-176.6,-145.1,-224.4
C[C@H](NC(=O)c1nc[nH]c1C(=O)N[C@@H](C)C(=O)OCc1ccccc1)C(=O)OCc1ccccc1,55.6*,0.4,5.4,-7.2,51.3*,85.5*,60.0*
CC1=CC(C)(C)n2c(O)c(N=NC(N)=S)c3cc(C)cc1c32,27.8,-1.4,-6.0,17.2,-1.2,·,·
CC(C)(C)c1ccc(/C=C/C(=O)NC2=NCCS2)cc1,-204.2,-16.0,-2.4,-138.7,-161.1,-79.8,·
Cc1cc(C)c2c(N)c(C(=O)c3ccccc3)sc2n1,0.8,-0.6,1.9,8.4,-7.5,·,·
C[C@H](NC(=O)[C@@H]1Cc2ccccc2CN1)C(=O)NC1CCCC1,8.6,-19.5,-2.3,-4.4,2.6,·,·
O=C1NCCc2c1[nH]c1ccccc21,11.1,-6.8,-3.0,11.0,-4.6,·,·
COc1ccc2c(c1)CCc1c(C(=O)NC3CCCCC3)noc1-2,-145.6,-89.1,-65.2,-116.5,-180.2,-125.3,·
COc1ccc2nc(NC(=O)Nc3ccccc3)sc2c1,-334.9,-91.0,-26.7,-87.0,-222.8,-127.7,-317.2
CSc1ccc(/C=N/NC(=O)c2sccc2C)cc1,-187.1,-52.7,-51.0,-197.7,-159.4,-93.2,·
Cc1sc2nc(SCC(=O)NCc3ccco3)n(C)c(=O)c2c1C,4.1,-4.5,23.4,28.4,22.8,·,·
SMILES,697 NFkB inh,Gli-Sufu block,Shn3 3UTR inh,Mdm2 MdmX PPI,Jurkat NFkB inh,Jurkat NFkB conf,697 NFkB conf
COc1cc(NC(=O)CNC(c2ccccc2)c2ccccc2)cc(OC)c1OC,-15.6,12.2,51.7,9.5,-16.5,·,·
CCCc1c(C(=O)Nc2ccc(F)cc2F)cnn1-c1ccccc1,0.4,22.5,-7.1,6.9,-9.5,·,·
C#CCOC(=O)CCCC(=O)NCCCCCCCC,-5.9,-8.3,0.9,0.1,-5.9,·,·
CC1CCCCN1S(=O)(=O)Cc1ccccc1Cl (centres undefined),13.6,29.6,-12.4,1.0,4.0,·,·
CCc1nnc(NC(=O)CSc2nc(-c3ccccc3)cc(-c3ccc(F)cc3)c2C#N)s1,7.8,10.6,-6.5,15.4,12.6,·,·
Cc1cn([C@H]2C[C@H](O)[C@@H](CNCc3cnc(N4CCOCC4)s3)O2)c(=O)[nH]c1=O,·,·,-0.2,·,·,·,·
Cc1c(-c2nc(-c3ccc(C(C)(C)C)cc3)no2)n(C)oc1=O,-418.1,-133.7,·,-47.8,59.8*,-30.6,-412.7
Cn1nc(-c2ccccc2)c(C(O)c2ccc(Cl)cc2)c1Cl (centres undefined),-13.1,-3.4,-47.8,-31.9,-16.6,·,·
CC(=Cc1ccccc1)C(=O)c1ccccc1,·,·,9.7,·,·,·,·
COCCCN1CCN(C2Cc3ccccc3Sc3ccc(Cl)cc32)CC1 (centres undefined),-14.1,6.2,-6.0,43.2,-4.5,·,·
CN1CCN(C(=O)c2ccccc2N(Cc2ccccc2)S(C)(=O)=O)CC1,1.1,-10.8,-14.7,14.7,-1.7,·,·
Cn1c(N)c(S(=O)(=O)N2CCN(c3ccccc3F)CC2)c(=O)n(C)c1=O,13.1,-7.2,4.5,36.4,-2.5,·,·
COc1ccc(-c2cn[nH]c2-c2ccc(OCC(=O)NN)cc2O)cc1OC,21.4,-2.7,11.6,14.3,-28.3,·,·
Cc1ccn2cc(CCNC(=O)CC(C)(C)C)nc2c1,-14.1,7.7,-5.8,-14.6,-20.9,·,·
CC(=Nc1ccccc1)c1sc2ccccc2c1O,-251.1,-89.4,-81.2,-285.4,-158.2,-17.0,-22.6
COc1ccc2nc(NC(=O)c3ccccc3C(=O)O)sc2c1,8.4,29.2,-26.4,14.8,2.1,·,·
Clc1ccccc1Nc1nc(-c2cccnc2)cs1,-269.6,-56.5,-48.4,-196.1,-189.0,-96.3,-209.9
O=C(Nc1ncccc1O)c1ccc(S(=O)(=O)Nc2ccccc2)cc1,-401.8,43.9,-328.0,46.5,11.7,·,-359.2
COc1cccc(C(=O)OCC(=O)N2CCc3ccccc3C2)c1OC,15.3,2.0,-17.9,13.3,-4.7,·,·
Cc1ccc(S(=O)(=O)Nc2cccc(C(=O)NCCN3CCOCC3)c2)cc1F,1.5,0.5,2.7,-22.1,0.7,·,·
Cc1cc(-c2ccc3c(c2)COc2c4ccccc4nn2-3)on1,-178.2,-120.7,2.5,-93.0,-178.9,-72.2,·
COc1ccc2c(C)cc(SCC(=O)NC3CCCC3)nc2c1,-3.0,-4.8,-43.6,30.6,0.8,·,·
C[C@@H]1CN([C@H](C)CO)C(=O)CCCn2nncc2CO[C@H]1CN(C)C(=O)c1ccccc1,·,·,-12.0,·,·,·,·
CCOC(=O)C1=CCC(c2ccc(Cl)cc2)N(S(=O)(=O)c2ccc(C)cc2)C1 (centres undefined),·,·,9.0,·,·,·,·
O=C(Nc1ccc(S(=O)(=O)Nc2ccc(F)cc2)cc1)c1ccc(CN2CCOCC2)cc1,47.2*,4.3,22.2,32.4,63.4*,62.7*,19.5
Cc1ccc(NC(=O)COc2ccc(N(C)C(=O)C(C)(C)C)cc2)cc1S(=O)(=O)N1CCCCC1,51.0*,68.0*,78.7,43.5,53.8*,78.0*,76.6*
CCOc1ccc(/C=C2\SC(=S)N(CCC(=O)O)C2=O)cc1,77.2*,18.9,4.1,27.6,52.5*,61.0*,66.5*
